This passage reports growth results from PubChem BioAssay (NCI).

Test systems include DU-145 prostate; K-562 leukemia; MALME-3M melanoma; MDA-MB-231 breast; RXF 393 renal; SF-268 CNS; SF-295 CNS; SF-539 CNS; UACC-257 melanoma; M14 melanoma; HCT-15 colon; HT29 colon; SNB-75 CNS; SNB-19 CNS; U251 CNS; PC-3 prostate; SK-MEL-5 melanoma; UACC-62 melanoma; LOX IMVI melanoma; SK-MEL-28 melanoma.
Common to all, as to assay: NCI-60 one-dose screen, 48 h (100 = growth as untreated, 0 = no growth, -100 = all killed)
What all share (conditions): 10 µM unless noted

Molecules are shown by their SMILES. This is part of a sample that, as a whole, favours compounds with a hit. Of some 83,000 tested, about 20% had one in any assay.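 Cell lines were cultured in 96-well plates, exposed to a single compound concentration, and assessed for percent growth 48 hours later.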 A number with no mark means an inactive call. The source made the active and inactive calls. Rule for the calls: active = growth percent below 10; inactive = the rest.

As for `CC(Nc1ncnc2ccc(-c3ccc4oc(N)nc4c3)cc12)c1ccccc1` (stereo not given), the growth with DU-145 prostate is 14%; in the assay on K-562 leukemia, 7.11% (active); in the assay on MALME-3M melanoma it was -26.5% (active); in the assay with MDA-MB-231 breast it was -38% (active); in the assay with RXF 393 renal it was -77.9% (active); with SF-268 CNS, 35.6%. Further, the growth with SF-295 CNS was -17.4% (active); in the assay on SF-539 CNS, -89.4% (active); in the assay on UACC-257 melanoma it was 73.4%; in the assay on M14 melanoma, 23.7%; in the assay on HCT-15 colon, 5.13% (active); in the assay with HT29 colon, 29.5%. Further, the growth in the assay on SNB-75 CNS was -82.8% (active); with SNB-19 CNS, 20.3%; in the assay on U251 CNS it was -22.8% (active); in the assay with PC-3 prostate it was 34.4%; in the assay with SK-MEL-5 melanoma, -75.3% (active); in the assay with UACC-62 melanoma, 11.9%. Also, the growth in the assay with LOX IMVI melanoma was -97.7% (active); in the assay with SK-MEL-28 melanoma, 17.4%.
As for `Cc1ccc(/C=C/C(=O)c2ccc(S(=O)(=O)NCCNc3nc(N(C)C)nc(N4CCOCC4)n3)cc2)cc1`, the growth in the assay with DU-145 prostate is 95.3%; in the assay with K-562 leukemia, 6.8% (active); in the assay with MALME-3M melanoma, 108%; with MDA-MB-231 breast, 85%; in the assay with RXF 393 renal it was 85%; in the assay with SF-268 CNS, 79.6%. The growth in the assay with SF-295 CNS is 94.4%; in the assay with SF-539 CNS, 81.7%; with UACC-257 melanoma it was 85.7%; in the assay with M14 melanoma, 95.5%; in the assay with HCT-15 colon it was 46.1%; in the assay on HT29 colon, 37.3%. For the same molecule, the growth in the assay on SNB-75 CNS is 59.5%; in the assay on SNB-19 CNS, 79.1%; in the assay on U251 CNS, 42.7%; in the assay with PC-3 prostate, 57.4%; with SK-MEL-5 melanoma, 89%; in the assay on UACC-62 melanoma it was 72.6%. Also, the growth was 42.1% in the assay on LOX IMVI melanoma and 90.7% in the assay on SK-MEL-28 melanoma.
As to `N#CC1=C(c2cccs2)Nc2c(c(-c3ccccc3)nn2-c2ccccc2)C12C(=O)Nc1ccccc12` (stereo not given), the growth in the assay on DU-145 prostate is 33.5%; with K-562 leukemia it was 9.66% (active); with MALME-3M melanoma, 26.9%; in the assay with MDA-MB-231 breast, 34.2%; in the assay with RXF 393 renal it was -13.4% (active); in the assay with SF-268 CNS, 54.3%. The growth in the assay with SF-295 CNS was 40.3%; in the assay with SF-539 CNS, -45.2% (active); with UACC-257 melanoma, 88%; in the assay on M14 melanoma, 14.6%; with HCT-15 colon, 11.9%; in the assay on HT29 colon, 6.67% (active). The growth in the assay on SNB-75 CNS is 60.5%; in the assay on SNB-19 CNS it was 25.4%; in the assay on U251 CNS it was 11.6%; in the assay on PC-3 prostate, 6.98% (active); in the assay with SK-MEL-5 melanoma, 23.9%; with UACC-62 melanoma, 48.5%. Moreover, the growth was 61.6% in the assay on LOX IMVI melanoma and 15.2% in the assay on SK-MEL-28 melanoma.
With `C#CCN(C)CCCOc1ccc(N(CC)C(=O)c2cc(C(C)C)c(O)cc2O)cc1Cl`, the growth in the assay on DU-145 prostate is 1.4% (active); with K-562 leukemia, -26.6% (active); with MALME-3M melanoma it was -51.5% (active); in the assay with MDA-MB-231 breast, -45.3% (active); in the assay on RXF 393 renal, 2.57% (active); in the assay with SF-268 CNS, 28.2%. Moreover, the growth in the assay with SF-295 CNS was -2.79% (active); in the assay on SF-539 CNS, 6.42% (active); in the assay on UACC-257 melanoma, -11.6% (active); with M14 melanoma it was -45.8% (active); with HCT-15 colon, -52.8% (active); in the assay with HT29 colon, 7.04% (active). In addition, the growth in the assay with SNB-75 CNS was -1.15% (active); with SNB-19 CNS, 11.2%; in the assay with U251 CNS, 1.31% (active); in the assay with PC-3 prostate it was 12.6%; with SK-MEL-5 melanoma, -95.9% (active); in the assay with UACC-62 melanoma it was -66% (active). The growth in the assay with LOX IMVI melanoma is -95.4% (active); with SK-MEL-28 melanoma, 5.69% (active).
On to `COc1ccc(NC(=O)NN2C(=O)c3ccccc3N(C)C2c2ccc(OC)cc2)cc1` (stereo not given), for which the growth is 107% in the assay with DU-145 prostate; 95.6% in the assay on K-562 leukemia; 95% in the assay on MALME-3M melanoma; 98.9% with MDA-MB-231 breast; 112% in the assay on RXF 393 renal; 107% in the assay on SF-268 CNS. Also, the growth in the assay on SF-295 CNS is 101%; in the assay with SF-539 CNS, 100%; with UACC-257 melanoma, 103%; in the assay on M14 melanoma, 70.3%; in the assay on HCT-15 colon it was 103%; in the assay with HT29 colon it was 109%. The growth is 91% with SNB-75 CNS; 94% in the assay with SNB-19 CNS; 105% with U251 CNS; 89.2% in the assay with PC-3 prostate; 92.6% in the assay on SK-MEL-5 melanoma; 78.1% in the assay with UACC-62 melanoma. Moreover, the growth in the assay on LOX IMVI melanoma was 98.1%; in the assay on SK-MEL-28 melanoma it was 102%.
With `Cn1cc(-c2cc(N)n3nc(-c4c[nH]c5ccccc45)cc3n2)c2cc(Cl)ccc21`, the growth in the assay on DU-145 prostate is -62.6% (active); in the assay on K-562 leukemia, 7.97% (active); with MALME-3M melanoma, -78% (active); in the assay with MDA-MB-231 breast, -85.5% (active); in the assay on RXF 393 renal, -84.7% (active); in the assay on SF-268 CNS, -46.3% (active). The growth in the assay on SF-295 CNS is -88% (active); with SF-539 CNS it was -92.2% (active); with UACC-257 melanoma, -84.3% (active); in the assay on M14 melanoma it was -75.5% (active); in the assay with HCT-15 colon, -77.3% (active); in the assay on HT29 colon, -51.4% (active). Moreover, the growth with SNB-75 CNS was -14.7% (active); with SNB-19 CNS, -91.1% (active); in the assay with U251 CNS, -94.7% (active); in the assay on PC-3 prostate, -27.2% (active); with SK-MEL-5 melanoma, -97.6% (active); with UACC-62 melanoma it was -76.9% (active). The growth with LOX IMVI melanoma was -82.5% (active); in the assay on SK-MEL-28 melanoma it was -90.2% (active).
On to `CCOC(=O)c1ccc(NC(=S)NC(=O)c2ccc(NC(=O)C(C)C)cc2OC)cc1`, for which the growth was 78.2% in the assay with DU-145 prostate; 10.7% in the assay with K-562 leukemia; 3.16% (active) in the assay with MALME-3M melanoma; 47.2% in the assay on MDA-MB-231 breast; 74.2% in the assay on RXF 393 renal; 68.1% in the assay on SF-268 CNS. Moreover, the growth was 36.8% in the assay with SF-295 CNS; 79.6% in the assay with SF-539 CNS; 42% in the assay on UACC-257 melanoma; 34.1% in the assay with M14 melanoma; 23.6% with HCT-15 colon; 68.2% in the assay with HT29 colon. The growth in the assay on SNB-75 CNS was 51.1%; in the assay on SNB-19 CNS, 57.7%; with U251 CNS it was 63.4%; in the assay with PC-3 prostate, 18%; in the assay on SK-MEL-5 melanoma, -69% (active); in the assay with UACC-62 melanoma it was 30.2%. Besides, the values for the growth with LOX IMVI melanoma and in the assay with SK-MEL-28 melanoma were 45.6% and 50.8%, respectively.
Consider `CN(C)c1nc(NCCNS(=O)(=O)c2ccc(C3=Nc4c(N)nc(N)nc4NC(c4ccc(Cl)cc4)C3)cc2)nc(N2CCOCC2)n1` (stereo not given), for which the growth was 67.1% with DU-145 prostate; 15.7% in the assay with K-562 leukemia; 62.4% in the assay with MALME-3M melanoma; 12% with MDA-MB-231 breast; 2.28% (active) in the assay on RXF 393 renal; 53.4% in the assay with SF-268 CNS. Also, the growth in the assay on SF-295 CNS is 38.5%; with SF-539 CNS, 43%; with UACC-257 melanoma it was 75.7%; in the assay with M14 melanoma, 45.5%; in the assay on HCT-15 colon it was 61%; in the assay with HT29 colon, 30%. The growth in the assay on SNB-75 CNS is 57.9%; with SNB-19 CNS, 46.6%; in the assay on U251 CNS it was 49.5%; in the assay with PC-3 prostate, 26.4%; with SK-MEL-5 melanoma, 20.1%; in the assay with UACC-62 melanoma, 66.6%. For the same molecule, the growth is -2.54% (active) in the assay with LOX IMVI melanoma and 66.4% in the assay with SK-MEL-28 melanoma.
Consider `O=C1Nc2cc(-c3ccc(NS(=O)(=O)c4ccc(C(F)(F)F)cc4)cc3)ccc2/C1=C/c1ccc[nH]1`, for which the growth is 40.6% with DU-145 prostate; 11.4% in the assay with K-562 leukemia; 63.3% with MALME-3M melanoma; 66.7% in the assay on MDA-MB-231 breast; 25% with RXF 393 renal; 55.5% with SF-268 CNS. Also, the growth in the assay with SF-295 CNS was 17.6%; with SF-539 CNS, 42.4%; in the assay with UACC-257 melanoma it was 26.3%; in the assay on M14 melanoma, 55.3%; in the assay with HCT-15 colon it was 15.8%; in the assay on HT29 colon it was 12.2%. The growth was 18.6% in the assay with SNB-75 CNS; 69.9% in the assay on SNB-19 CNS; 41.1% in the assay on U251 CNS; 31.2% in the assay on PC-3 prostate; 42.7% in the assay with SK-MEL-5 melanoma; 30.5% in the assay with UACC-62 melanoma. Besides, the growth with LOX IMVI melanoma is 46.1%; in the assay with SK-MEL-28 melanoma it was 47.4%.
